Experimental findings from PubChem BioAssay are described below.

Where “and” joins values, the source holds several entries; their conditions need not be identical. Equal values may be shown once. Calls of active or inactive are those of the source.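 The calls were made as follows, unless noted: active = compounds whose cell count with miR-34 switched on is under 0.7 times the count with it off; inactive = the rest.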

The viability is a read-out of living cells in per cent, often relative to untreated cells.

A short description of experiment [1]: P. berghei load reduction in hepatocytes – cell-based, HepG2, luciferase luminescence, HepG2 viability, primary screen (AID 624349; in the data active = parasite load remaining mostly below about 12%, no sharp cut-off; inactive = mostly above about 10%;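 also: 100% = mean of DMSO negative control wells on the same plate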). As to conditions: P. berghei liver stage in HepG2, luciferase luminescence, concentration not given here; parasite load remaining: stronger effect = lower value; viability: measured here: HepG2 viability without parasites.
Experiment [2] in a line: Wnt pathway potentiators raising nuclear beta-catenin – imaging, WNT3A-conditioned medium, mouse C2C12, NPC library, primary screen (AID 1117326; in the data active = nuclear beta-catenin stimulation mostly above about 4.2%, no sharp cut-off; inactive = mostly below about 10%). Conditions: stronger effect = higher value.
Experiment [3] is described as follows: stimulators of insulin release from INS-1E, primary screen, cell-based, 5 mM glucose, NPC library (AID 1117329;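 active = compound raises insulin release from rat beta cells at 5 mM glucose, no numeric limit stated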). As to conditions: rat INS-1E insulin secretion, at 10 µM, stronger effect = higher value.
Experiment [4] can be described thus: growth inhibition of GSK3B-pretreated HCT116 cells – cell-based, CellTiter-Glo, 0.2 to 20 µM (AID 1117336;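 active = compounds lowering colon cancer cell viability after pretreatment blocking the GSK3B kinase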). As to conditions: HCT116 viability after GSK3B inhibitor, at 20 µM, stronger effect = higher value. On the technique in general: In ATP-based viability assays light output follows the ATP content of the culture.
The nature of experiment [5]: inhibition of endothelial tube formation, primary screen, imaging, VEGF stimulated, CD31 staining, tube area, NPC library (AID 1117340;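 active = compound that reduces growth-factor-driven endothelial tube area in a mixed cell culture, no cutoff stated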). Conditions: VEGF-stimulated ADSC/ECFC co-culture, at 10 µM, stronger effect = higher value.
Experiment [6] in a line: GLP1 release stimulators, primary, NCI-H716, NPC library (AID 1117341;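 active = compound raises GLP1 secretion from the human gut endocrine cells, with no numeric limit stated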). As to conditions: NCI-H716 cells, at 10 µM, stronger effect = higher value.
Experiment [7] in a line: HCT116 colon cancer cell growth inhibition, primary screen, CellTiter-Glo luminescence, NPC library (AID 1117342;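 active = compounds that lower survival of HCT116 colon cancer cells in the luminescence readout, no numeric limit stated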). Conditions: at 20 µM (top of the series).
Experiment [8] in a line: reduced SW480 viability measured with CellTiter-Glo, NPC library, primary (AID 1117343;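 active = compounds that lower viability of the colon cancer cells in the luminescence readout, with no numeric limit stated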). Conditions: CellTiter-Glo luminescence; at 20 µM (top of the series) unless noted.
Experiment [9] is described as follows: NPC library primary testing for decreased DLD-1 cell viability via CellTiter-Glo (AID 1117346;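 active = compounds that lower survival of DLD-1 colon cancer cells in the luminescence readout, no cutoff given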). As to conditions: DLD-1 viability, CellTiter-Glo luminescence; at 20 µM (top of the series).
Experiment [10] in a line: viability loss with induced miR-34 in A549 – imaging, A549 dox-inducible miR-34, nuclei and caspase counts, primary screen (AID 1347080). As to conditions: A549 miR-34 inducible, Hoechst nuclei count, 48 h.
The nature of experiment [11]: blockers of cellular phospholipid synthesis – cell-based, LOPAC library, screen 4, primary screen (AID 1347384; call rule not given here). Conditions: animal cells, phospholipid biosynthesis inhibition screen; at 10 µM.
A short description of experiment [12]: MELAS cybrid and Rieske KO viability enhancers – cell-based, MELAS cybrids, Rieske KO mouse fibroblasts, CellTiter-Glo, primary screen (AID 1508586;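 active = mean z-score across replicates of 1.96 or higher in either the MELAS or the Rieske mutant cell line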;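 also: z relative to plate mean and SD of compound and empty wells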). Conditions: low glucose.
Experiment [13] is described as follows: galactose survival enhancers in mitochondrial complex I cybrids – cell-based, galactose medium, ATP luminescence, primary screen (AID 1645843;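 active = z-score of at least 1.8 in each of two replicates, scored against plate mean and spread of sample wells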;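 also: positive z means more ATP and so rescue of galactose-driven cybrid death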). Conditions: complex I mutant cybrid cells, 72 h, stronger effect = higher value.
The mark [14] stands for this setting: stronger effect = lower value, cell number ratio, induced over uninduced.
[15] abbreviates: measured here: relative caspase fold change +Dox/-Dox.
The mark [16] stands for this setting: measured here: total cells with miR-34 induction, stronger effect = lower value.
The mark [17] stands for this setting: measured here: total cells without miR-34 induction.
Setting [18] is: MELAS cybrid survival, CellTiter-Glo 48 h, stronger effect = higher value.
Where [19] appears, read: Rieske KO mouse fibroblast survival, CellTiter-Glo 72 h.

With `C[N+](C)(C)CCOC(=O)CCC(=O)OCC[N+](C)(C)C`, the parasite load remaining in experiment [1] was 28% (inactive). In [1], this compound came in with a viability of 74.5%. Further, the nuclear beta-catenin stimulation in experiment [2] (at 10 µM) was 0.2% (inactive); in [2] (stimulation, at 2 µM), 1.4%. For the same compound, in [3], the insulin secretion stimulation was 0.95% (inactive). In experiment [4], the viability decrease is 14% (inactive). The tube area decrease in experiment [5] is -17.3% (inactive). For the same compound, in experiment [6], the GLP1 secretion stimulation was 3.2% (inactive). The inhibition of viability in [7] was 3.4% (inactive). Further, the viability decrease (inhibition) in experiment [8] is -16.3% (inactive); in experiment [9], 3.4% (inactive). Besides, the fold change in experiment [10] (setting [14]) was 0.999 (inactive) and 0.895 (inactive); in [10] (setting [15]) it was 1.13 and 1.62. For the same compound, the cell count is 9370 and 9270 in [10] (setting [16]); 9380 and 10400 in experiment [10] (setting [17]). The compound was classed as inactive in [11]. For the same compound, the z-score in experiment [12] (setting [18]) is -0.659 (inactive); in experiment [12] (setting [19]), -1.43; in [13] it was 0.34 (inactive) and -0.11 (inactive).

Regarding `COc1ccc(CCN(C)CCCC(C#N)(c2cc(OC)c(OC)c(OC)c2)C(C)C)cc1OC` (stereo unspecified), the nuclear beta-catenin stimulation in experiment [2] (at 10 µM) is 1% (inactive); in experiment [2] (stimulation, at 2 µM), 0.7%. For the same compound, in experiment [3], the insulin secretion stimulation was 0.45% (inactive). Also, the viability decrease in experiment [4] is -1.5% (inactive). Further, the tube area decrease in experiment [5] is 6.2% (inactive). Moreover, in experiment [6], the GLP1 secretion stimulation is 5.2% (inactive). For the same compound, the inhibition of viability in experiment [7] is 18.9% (inactive). Further, the viability decrease (inhibition) in [8] was 22% (inactive); in experiment [9] it was 4.6% (inactive). In addition, the fold change in experiment [10] (setting [14]) was 1.02 (inactive) and 0.953 (inactive); in [10] (setting [15]), 0.481 and 1.24. For the same compound, the cell count in experiment [10] (setting [16]) is 9650 and 5610; in [10] (setting [17]), 9490 and 5880. For the same compound, in experiment [11], the compound was called inactive. The z-score in experiment [13] is -0.635 (inactive).

Take `COC(=O)C1=C(C)NC(C)=C(C(=O)OC(C)(C)CN(C)CCC(c2ccccc2)c2ccccc2)C1c1cccc([N+](=O)[O-])c1` (stereo unspecified): the nuclear beta-catenin stimulation in experiment [2] (at 10 µM) is 22.4% (inactive); in [2] (stimulation, at 2 µM) it was -0.9%. The insulin secretion stimulation in [3] was 1.3% (inactive). Moreover, in experiment [4], the viability decrease is 93.2% (active). For the same compound, the tube area decrease in experiment [5] is 90.2% (active). Moreover, the GLP1 secretion stimulation in [6] is -3.7% (inactive). In addition, in [7], the inhibition of viability was 94% (active). Also, the figures for the viability decrease (inhibition) in experiment [8] and in experiment [9] were 127% (active) and 92.5% (active), respectively. Besides, the fold change in [10] (setting [14]) is 1.26 (inactive) and 0.934 (inactive); in [10] (setting [15]) it was 1.89 and 0.993. In addition, the cell count in experiment [10] (setting [16]) was 1980 and 4820; in experiment [10] (setting [17]), 1570 and 5160. The call in experiment [11] was active. The z-score in experiment [12] (setting [18]) is -0.809 (inactive); in [12] (setting [19]) it was -0.0835; in experiment [13], -1.52 (inactive) and -2.66 (inactive).

On to `COC(=O)C(c1ccccc1Cl)N1CCc2sccc2C1` (stereo unspecified), for which the nuclear beta-catenin stimulation is 0.3% (inactive) in [2] (at 10 µM) and -0.7% in [2] (stimulation, at 2 µM). Moreover, the insulin secretion stimulation in experiment [3] is 1.9% (inactive). In experiment [4], the viability decrease is 30.5% (inactive). Also, in experiment [5], the tube area decrease was 1.2% (inactive). In addition, the GLP1 secretion stimulation in [6] was 3.9% (inactive). Besides, the inhibition of viability in experiment [7] is 52.7% (active). The viability decrease (inhibition) in experiment [8] was 18.6% (inactive); in [9], 48.7% (inactive). Also, the fold change is 0.927 (inactive) in experiment [10] (setting [14]) and 0.912 in experiment [10] (setting [15]). Moreover, the cell count in [10] (setting [16]) was found to be 7680; in experiment [10] (setting [17]) it was 8290. In addition, the z-score in experiment [12] (setting [18]) was -0.416 (inactive); in [12] (setting [19]), 0.984.

For the compound `CCN(CC)CCCN(c1ccccc1)C1Cc2ccccc2C1`, the nuclear beta-catenin stimulation in experiment [2] (at 10 µM) is -1.7% (inactive); in experiment [2] (stimulation, at 2 µM) it was -1.3%. In [3], the insulin secretion stimulation is 32.5% (active). Also, the viability decrease in [4] was 33.8% (inactive). The tube area decrease in experiment [5] was 22.2% (inactive). Further, the GLP1 secretion stimulation in experiment [6] is -4.5% (inactive). Moreover, in experiment [7], the inhibition of viability is 50.6% (active). For the same compound, the viability decrease (inhibition) was 53.5% (active) in [8] and 32.5% (inactive) in experiment [9]. The results for the fold change in [10] (setting [14]) and in experiment [10] (setting [15]) were 1.07 (inactive) and 1.01, respectively. For the same compound, the cell count in [10] (setting [16]) turned out to be 8050; in experiment [10] (setting [17]) it was 7530. Moreover, in [11], the compound was called inactive. For the same compound, in experiment [13], the z-score was -1.11 (inactive).
